Results on 93 compounds are retold here after PubChem BioAssay AID449762 (Southern Research Specialized Biocontainment Screening …, 2010).

Structures are written as SMILES. Several values for one entry are separate records, joined by “and”; a condition that tells them apart may be missing. Equal entries are not always repeated. Hit rate of the full screen: of about 330,000 compounds, about 1,900 (0.58%) were called active. Not shown: some 4% with an inconclusive outcome. These entries were drawn from the full list. Measured potencies and affinities stand elsewhere. Values without a mark were called inactive. No stated cut-off is given here; in the data, inconclusive means inhibition above about 70% without an active follow-up result; inactive means below that.

This assay is described as follows: M. tuberculosis growth inhibition, HTS (AID 449762).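 Further: bacterial growth assessed after seven days of incubation.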 To be noted: M. tuberculosis H37Rv growth inhibition, 7H9 media; at 25 µM; stronger effect = higher value.
With `O=C(CSc1nc2ccccc2s1)CSc1nc2ccccc2s1`, the inhibition is 12%.
For `CC(=O)CSc1nc2ccccc2s1` the value was -0.04%.
For `FC(F)(F)c1nc2ccccc2c2nc3ccccc3n12` the value was 9.4%; for `c1ccc(-c2nc3ccccc3c3nc4ccccc4n23)cc1`, -1.99%.
For `COc1ccc(Cc2nc3ccc(C(=O)NCCSC)cc3o2)cc1` the value was 2.47%; for `COC(=O)CCNC(=O)c1ccc2nc(Cc3ccc(OC)c(OC)c3)oc2c1`, -1.6%; for `C/C(=N\NC(=O)C1CC1c1ccccc1)c1ccc(C)s1` (stereo not drawn), -2.49%.
On to `CCOC(=O)Cc1nn(Cc2nc(-c3ccc(C)cc3)cs2)c(=O)c2ccccc12`, for which the inhibition is -4.15%.
Regarding `CNC(=O)COc1ccc(-c2nn(C)c(=O)c3ccccc23)cc1`, the inhibition was -7.66%.
In the case of `Cn1nc(-c2ccc(OCC(N)=O)cc2)c2ccccc2c1=O`, the inhibition was -19.8%.
Consider `CCOC(=O)N1CCN(S(=O)(=O)c2ccc(C(=O)Nc3nc4c(s3)CC(C)CC4)cc2)CC1` (stereo not drawn), for which the inhibition was 16.7%.
Regarding `C#CCn1cnc2c(oc3ccccc32)c1=O`, the inhibition was 2.24%.
Next, `COc1ccc(Br)cc1-c1nc(CCl)cs1`: 60.4%; `Cc1cc(C)n2nc(CC#N)c(C#N)c2n1`: 1.45%; `N#C/C(=C\c1ccccn1)c1ccccn1`: -3.85%.
As for `CCc1ccc(N2C(=O)CN(Cc3cccs3)C2=S)cc1`, the inhibition was 38.7%.
`COc1ccccc1Nc1nc(N)nc(CN2CCN(Cc3ccccc3)CC2)n1`: the inhibition is 43.2%.
In the case of `COc1ccc(OCc2nc(N)nc(Nc3ccccc3OC)n2)cc1`, the inhibition is 2.69%.
Consider `O=C(CNC(=O)c1ccc(Br)o1)NC12CC3CC(CC(C3)C1)C2`, for which the inhibition is 5.74%.
For the compound `COc1ccc(CN2C(=NC(=O)COc3ccccc3)SC3CS(=O)(=O)CC32)cc1` (stereo not drawn), the inhibition was -7.1%.
Next, `Cc1cc(C)n2nc(SCCCC(=O)c3ccc(F)cc3)nc2n1`: -9.89%; `CN(C)N=Nc1ccc2nc[nH]c2c1`: -2.52%; `NC(=O)c1[nH]cnc1N`: -17.9% and 7.5%.
With `O=C1CCCCN1CCC(=O)N1CCCC(N2CCN(c3cccc(Cl)c3)CC2)C1` (stereo not drawn), the inhibition is -10.9%.
Next, `O=C(NNC(=O)C1CC(c2cccs2)=NO1)Nc1ccc(Cl)cc1` (stereo not drawn): -0.49%.
In the case of `Cc1cc(=O)[nH]c(SCC(=O)N(CCC#N)c2ccccc2)c1C#N`, the inhibition was -2.5%.
With `CCCCNC(=S)N1CCn2cccc2C1c1cccnc1` (stereo not drawn), the inhibition was -0.76%.
Next, `C=C1C(=O)[C@@]23[C@H](O)C[C@@H]4C(C)(C)CC[C@H](O)[C@]4(C)[C@@H]2C[C@H](O)[C@@H]1[C@H]3O`: 62.1%.
Next, `COc1cc(-c2ccc3c(=O)c4ccccc4sc3c2)cc(OC)c1OC`: 8.35%.
Turning to `Cc1oc2c(cc(NS(=O)(=O)c3ccc4c5c(cccc35)C(=O)N4)c3ccccc32)c1C(=O)OC(C)C`, the inhibition was 51%.
Consider `CCOC(=O)c1c(C)oc2ccc(NS(=O)(=O)c3ccc4c5c(cccc35)C(=O)N4)cc12`, for which the inhibition was 62.7%.
Consider `Nc1nc(SCc2ccc(Cl)cc2Cl)ns1`, for which the inhibition was 22.1%.
Regarding `Nc1nc(SCc2ccccc2)ns1`, the inhibition was 15%.
On to `CC1(C)CC[C@]2(C(=O)O[C@@H]3OC(CO)[C@@H](O)[C@H](O)[C@H]3O)CC[C@]3(C)C(=CCC4[C@@]5(C)CC[C@H](O[C@@H]6OC(C(=O)O)[C@@H](O)[C@H](O)[C@H]6O)C(C)(C)C5CC[C@]43C)[C@@H]2C1` (stereo partly drawn), for which the inhibition was 1.92%.
For `CN(CC(=O)Nc1cccc(F)c1)C(=O)c1ccc(-c2cccc(C(F)(F)F)c2)o1` the value was 0.48%; for `CCOc1ccccc1N(CC(=O)Nc1cccc2ccccc12)S(C)(=O)=O`, -0.92%.
Next, `CC1(C)Cc2c(c(N3CCOCC3)nc3sc4c(NCCN5CCOCC5)nnnc4c23)CS1`: 36.9%; `CC1(C)Cc2c(c(N3CCOCC3)nc3sc4c(NCC5CCCO5)nnnc4c23)CS1` (stereo not drawn): 11.7%; `O=S(=O)(NC1=NCCC1)c1cccc(NS(=O)(=O)c2ccc(OC(F)(F)F)cc2)c1`: -9.41%.
For the compound `COc1ccccc1N(CC(=O)NCCc1ccccc1)C(=O)CCC(=O)Nc1ccccn1`, the inhibition is -2.52%.
For `COc1ccc(NC(=O)N2CCC3(CC2)OCCO3)cc1OC` the value was 1.68%; for `COc1ccc(NC(=O)CSc2nnc(-c3ccccn3)n2N)cc1`, 8.63%; for `COc1ccc(NC(=O)CSc2nnc(-c3ccco3)n2N)cc1Cl`, 46.6%.
For `CC(C)(C)c1ccc(C(=O)NCC(=O)NNC(=O)c2ccccc2O)cc1` the value was 8.86%; for `O=C(O)c1ccc(/C=N/NC(=O)c2cc3c(ccc4ccccc43)o2)cc1`, 4.81%.
Next, `O=C(N/N=C/c1ccncc1)c1cc2c(ccc3ccccc32)o1`: 1.21%; `CC(C)(C)c1ccc(OCC(=O)Nc2ccc(C(=O)Nc3ccccc3C(=O)O)cc2)cc1`: -6.72%.
With `O=C1NCC(O)=C1C=NCCCO`, the inhibition is -4.48%.
Regarding `O=C1NCC(O)=C1C=NCCO`, the inhibition is 4.69%.
Take `Fc1ccc(N=Cc2ccc[nH]2)cc1`: the inhibition was 13.1%.
Next, `Cc1ccc(N=Cc2ccc[nH]2)c(O)c1`: 2.98%; `N#CCCn1cc(C(=O)Nc2cccc(C(=O)O)c2)c(-c2ccc(Cl)cc2)n1`: -2.32%; `Cc1ccccc1COc1ccc(-c2nnn(CC(=O)O)n2)cc1`: 0.49%.
As for `CCOc1ccc(NC(=O)CN(C)C(=O)c2c(-c3ccccc3)noc2C)cc1OCC`, the inhibition was -10.4%.
For the compound `CCc1ccccc1NNC(=O)CCc1ccccc1`, the inhibition is 4.45%.
For `Cc1ccc(NC(=O)CCC(=O)NNC(=O)CCc2ccccc2)c(C)c1` the value was 8.11%; for `CCOC(=O)CSc1nnc(CSc2nc3sc4c(c3c(=O)[nH]2)CCC4)n1C`, -1.21%.
Next, `COCCN1C(=O)C(CC(=O)Nc2ccccc2)SC1=Nc1ccc(OC)cc1` (stereo not drawn): 6.34%; `Cc1ccc(NC(=O)c2cc(-c3ccccc3)nn2-c2ccccc2)c(Br)c1`: 62.5%; `Cc1ccc(NC(=O)c2cc(-c3ccccc3)nn2-c2ccccc2)cc1`: 0.76%.
Next, `Cc1ccnc(NC(=O)COC(=O)C2COc3ccccc3O2)n1` (stereo not drawn): -4.37%.
As to `CCOc1ccc(S(=O)(=O)N2CCCCC2)cc1NS(=O)(=O)c1cccs1`, the inhibition is -3.42%.
For `COc1cc([C@@H]2c3cc4c(cc3[C@@H](OC)[C@H]3COC(=O)[C@H]23)OCO4)cc(OC)c1O` the value was -15.3%; for `COc1cc([C@@H]2c3cc4c(cc3[C@H](O)[C@H]3COC(=O)[C@H]23)OCO4)cc(OC)c1OC`, -2.97%; for `Cc1ccc(NC(=O)c2ccc3ccccc3n2)nc1`, 5.21%.
Next, `CCc1ccc(NC(=O)C(C)OC(=O)c2ccc(NS(=O)(=O)c3ccc(C)c([N+](=O)[O-])c3)cc2)cc1` (stereo not drawn): -6.87%; `COc1ccc(CCNC(=O)C2CC(c3cccc([N+](=O)[O-])c3)=NO2)cc1` (stereo not drawn): 2.77%; `CC(C)Cc1nn2c(=O)cc(CSCC(=O)Nc3ccccc3F)nc2s1`: -6.22%.
Next, `Cc1cc(C(=O)CSc2ccc(Cl)cc2)cc(C)c1OC(=S)N(C)C`: -12.1%.
For `Cc1ccc(N2C(=O)N(CC(=O)c3cc(C)ccc3C)C(=O)C2C)cc1` (stereo not drawn), the inhibition is 4.01%.
Next, `CCOc1ccc(NC(=S)NC(=O)c2cccnc2)c([N+](=O)[O-])c1`: 6.15%; `Cn1c(O)c(C=NCCN2CCNCC2)c(=O)n(C)c1=O`: -6.91%.
`O=c1[nH]c(=S)n(C2CCCCC2)c(O)c1C=NCCN1CCOCC1`: the inhibition is 4.57%.
On to `O=C1N/C(=N\N=C\c2ccc3ncccc3c2)SC1Cc1ccc(SC(F)F)cc1` (stereo not drawn), for which the inhibition was -20.7%.
For `O=C(O)CC1S/C(=N/N=C/c2ccccn2)NC1=O` (stereo not drawn) the value was -2.11%; for `O=S(=O)(NCc1ccccn1)c1ccc(Cl)s1`, 32.5%; for `N/C(=N\OC(=O)Nc1ccc(Cl)cc1)c1ncc(C(F)(F)F)cc1Cl`, 3.09%.
On to `N/C(=N\OC(=O)Nc1ccccc1)c1ncc(C(F)(F)F)cc1Cl`, for which the inhibition was -4.86%.
For `Cc1ccc(CNC(=O)CNC(=O)[C@@H]2Cc3ccccc3CN2C(=O)OC(C)(C)C)cc1` the value was 4.75%; for `Cc1ccc(-c2cn(-c3ccccc3)c3[n+]2CCCS3)cc1`, 4.87% and -0.5%; for `c1ccc(-c2cn(-c3ccccc3)c3[n+]2CCCS3)cc1`, -1.4%.
With `Cc1ccccc1CNC(=O)Nc1ccc(Cl)cc1`, the inhibition is 8.74%.
With `CCOC(=O)/C(=C\C=C\c1ccccc1)NC(=O)c1ccccc1`, the inhibition is -0.56%.
In the case of `CCOC(=O)/C(=C/C=C/c1ccccc1)NC(=O)c1ccccc1`, the inhibition was 5.87%.
On to `O=Cc1cccc(Oc2ccc([N+](=O)[O-])cc2[N+](=O)[O-])c1`, for which the inhibition is 6.01%.
Next, `Cc1nn(S(=O)(=O)N(C)C)c(C)c1CN1C(=O)c2ccccc2C1=O`: -3.78%.
As to `Cc1c(CN(C)C)c2c(n1Cc1ccccc1)C(=O)c1ccccc1-2`, the inhibition was -0.73%.
Next, `Cc1c(CN(C)C)c2c(n1C)C(=O)c1ccc(Br)cc1-2`: -6.76%.
Regarding `CC(C)(C)[C@@H]1C=C(C(N)=O)O[C@H](OCc2ccc(CO)cc2)C1`, the inhibition was 3.59%.
As to `CCn1cc(/C=N\NC(=O)c2c[nH]c3ccccc23)c(C)n1`, the inhibition was 4.35%.
For `COc1cccc2c(=S)c(CCC(C)=O)c(C)[nH]c12` the value was -1.19%; for `O=C(c1ccccc1)N1N=C(c2ccccc2)CC1(O)C(F)(F)F` (stereo not drawn), 17.4%; for `O=C(c1ccccc1)N1N=C(c2ccc(F)cc2)CC1(O)C(F)(F)F` (stereo not drawn), 14.8%.
